Source: PubChem BioAssay (National Center for Advancing Translational Sciences (NCATS))
GBA mod: Glucocerebrosidase; Potency, µM; Lysosomal acid glucosylceramidase (Homo sapiens), P04062; AID 360, 2006; actives 1.1% (n = 48,000); purified enzyme, resorufin glucoside fluorescence (screen aimed at inhibitors), 20 min; in the data active = potency below about 15 µM;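 also: the screen sought inhibitors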
Target sequence (P04062 whole entry, looked up): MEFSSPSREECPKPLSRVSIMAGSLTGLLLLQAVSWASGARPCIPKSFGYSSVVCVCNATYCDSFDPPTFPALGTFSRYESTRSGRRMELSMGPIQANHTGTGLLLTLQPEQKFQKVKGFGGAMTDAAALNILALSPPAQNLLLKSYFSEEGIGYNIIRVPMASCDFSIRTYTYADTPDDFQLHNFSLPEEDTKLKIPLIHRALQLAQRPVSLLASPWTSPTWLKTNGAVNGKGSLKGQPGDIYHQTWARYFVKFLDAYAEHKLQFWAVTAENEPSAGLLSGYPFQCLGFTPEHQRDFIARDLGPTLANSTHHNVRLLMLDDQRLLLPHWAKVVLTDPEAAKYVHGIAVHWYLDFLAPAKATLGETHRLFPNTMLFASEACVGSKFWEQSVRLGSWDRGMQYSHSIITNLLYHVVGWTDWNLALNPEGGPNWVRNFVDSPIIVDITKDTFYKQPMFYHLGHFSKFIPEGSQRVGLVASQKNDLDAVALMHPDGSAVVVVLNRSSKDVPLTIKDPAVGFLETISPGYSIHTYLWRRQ
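Compounds titrated against 0.2 nM normal enzyme, 30 uM resorufin beta-D-glucopyranoside substrate, citrate/phosphate buffer with taurocholate and tween-20, pH 5.9. Reaction ran 20 min at room temperature; fluorescence (Ex 548/Em 600) gave AC50.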
Numbers without * were called inactive; i = inactive. This is one part of a sample in which hits are shown more often than they occur. Potency is read from the fitted curve at half-maximal effect.

SMILES	GBA mod
CCc1nnc(NC(=O)Cn2nc(-c3ccccc3OC)ccc2=O)s1	>76.9
CC1CCN(C(=O)CSc2nnc(CSc3ncccn3)n2C)CC1	>76.9
Cc1ccc(NC(=O)NC2=N/C(=C(/C#N)C(=O)N3CCCC3)c3ccccc32)cc1	9*
O=C(O)c1cc(NCc2cccs2)ccc1N1CCOCC1	>76.9
CC1(C)CC(NC(=O)c2coc(=O)c(Br)c2)CC(C)(C)N1	>76.9
Cc1ccc(C(=O)NCc2nnc(SCC(=O)Nc3sc4c(c3C#N)CCCC4)n2C)cc1	>76.9
Cc1ccc(C2/C(=C(\O)c3c(C)nc4ccccn34)C(=O)C(=O)N2CCCN2CCOCC2)o1 (centres undefined)	>76.9
COc1ccc(C2C(C(=O)NCCN3CCOCC3)c3ccccc3C(=O)N2C2CCCCC2)cc1 (centres undefined)	13.9*
CCCC(=O)Nc1ccc(C(=O)Nc2nnc(COC)s2)cc1	0.768*
O=C(Cn1nc(Cl)nc1Cl)c1cc2ccccc2oc1=O	>76.9
Cc1ccccc1S(=O)(=O)Nc1nc2ccccc2nc1N1CCOCC1	>76.9
O=C(Nn1c(-c2ccccc2)nc2ccccc2c1=O)C1CCC1	>76.9
O=C(Nc1cc(C(F)(F)F)ccc1N1CCCC1)c1cccnc1	>76.9
CC(Sc1cccc(C(F)(F)F)c1)C(=O)NC(N)=O (centres undefined)	>76.9
O=C(CN1CCCC1)Nc1ccc(NC(=O)Nc2ccccc2Cl)cc1	12.7*
CCOC(=O)c1c(C)noc1CP(=O)(c1ccccc1)c1ccccc1	>76.9
O=C(Cn1c(=O)sc2ccccc21)NCCOc1ccccc1F	>76.9
COc1ccc(N2CCN(c3oc(-c4ccccc4OC)nc3C#N)CC2)cc1	>76.9
O=C(O)CCC(=O)Nc1nnc(C(F)(F)F)s1	>76.9
COc1cc(-c2nnc3sc(C4CCCCC4)nn23)cc(OC)c1OC	7*
Cc1ccccc1OCC(=O)Nc1ccc(N2CCN(S(C)(=O)=O)CC2)cc1	>76.9
Cc1cccc(N(C)S(=O)(=O)c2ccc3[nH]c(=O)c(=O)[nH]c3c2)c1	10.9*
COc1ccc(Cc2nn3c(-c4cc(OC)c(OC)c(OC)c4)nnc3s2)cc1	>76.9
O=C(Nc1ccccc1)c1ccc(S(=O)(=O)N2CCCC2)cc1	>76.9
CNc1nn(-c2cccc(Cl)c2)nc1N	>76.9
SMILES	GBA mod
CCOC(=O)c1cc(NC(=O)N2CCCCC2)c(C)nc1C	>76.9
CCOC(=O)C1CCN(S(=O)(=O)C(F)(F)c2nc3ccccc3s2)CC1	>76.9
CCn1c(=O)cc(SCC(=O)NCc2ccccn2)c2ccccc21	>76.9
Cc1cc(C)n(-c2ccc(C(=O)NCc3cccs3)cc2)n1	>76.9
COC(=O)c1cc(NCc2cccs2)ccc1N1CCOCC1	>76.9
CC(C)(C)C(=O)/C(C#N)=c1\s/c(=C\c2ccncc2)c(=O)n1CCCN1CCOCC1	i
Cc1cccc(N(C)S(=O)(=O)c2ccc3[nH]cc(C(=O)N4CCOCC4)c(=O)c3c2)c1	>76.9
COc1ccc(NC(=O)CN2CCN(c3ccccc3F)CC2)cc1	>76.9
NS(=O)(=O)c1ccc(NC(=O)CN2CCCCC2)cc1	>76.9
CCCNS(=O)(=O)c1ccc(CCC(=O)N2CCOCC2)cc1	>76.9
CCCn1c(=O)c(C(=O)Nc2cnccn2)c(O)c2ccccc21	>76.9
COCCSc1ccccc1C(=O)NCc1ccco1	>76.9
Cn1cnnc1SCNC(=O)C(F)(F)F	>76.9
COc1ccccc1N1CCN(Cc2nc(N)nc(Nc3ccc(C)c(Cl)c3)n2)CC1	5.31*
COc1ccc(-c2cc(C(=O)Nc3cccc(C(C)=O)c3)no2)cc1	>76.9
O=C(O)c1cc(NCc2ccccc2C(F)(F)F)ccc1N1CCOCC1	12.6*
CC1CN(c2nc3c(c(=O)n(C)c(=O)n3C)n2Cc2c(F)cccc2Cl)CC(C)O1 (centres undefined)	>76.9
COCCCNC(CC(=O)Nc1ccccc1C(=O)OC)C(=O)O (centres undefined)	>76.9
O=C(c1ccco1)N1CCN(CC(O)Cn2c3ccccc3c3ccccc32)CC1 (centres undefined)	>76.9
c1cnc(N2CCN(c3nc4ccccc4n4cnnc34)CC2)nc1	>76.9
COc1ccc(CC(NC(C)=O)C(=O)NC2CCN(c3nc(C)cc(C)c3C#N)CC2)c(OC)c1 (centres undefined)	>76.9
CC(C(=O)NCc1ccc2c(c1)OCO2)N1c2cccc3cccc(c23)S1(=O)=O (centres undefined)	>76.9
COc1ccc(N2CCN(C(c3ccccc3)c3nnnn3Cc3ccc(F)cc3)CC2)cc1 (centres undefined)	>76.9
COc1ccc(N(CC(=O)Nc2ccc3c(c2)OCCO3)S(=O)(=O)c2c(C)noc2C)cc1	11.9*
COCCOC(=O)c1c(C)n(C)c2ccc(OC(=O)C3CC3)cc12	>76.9
SMILES	GBA mod
Cc1ccnc(SCC(=O)Nc2sc3c(c2C#N)CCCC3)n1	>76.9
Cc1ccccc1OCCN1C(=O)NC2(CCc3ccccc32)C1=O (centres undefined)	>76.9
c1ccc(Cn2nnnc2C(c2cccnc2)N2CCN(c3ccccc3)CC2)cc1 (centres undefined)	>76.9
O=C(CSc1ncnc2ccccc12)Nc1ccc(N2CCOCC2)cc1	>76.9
O=C1c2oc3ccccc3c(=O)c2C(c2ccc(Cl)cc2)N1c1ncccn1 (centres undefined)	>76.9
Cc1cc(C)n(-c2ccc(C(=O)Nc3ccccn3)cc2)n1	>76.9
COC(=O)c1ccc(C(=O)OC)c(NC(=O)c2oc(C)nc2C)c1	>76.9
Cc1cccc(S(=O)(=O)c2c(N)n(/N=C/c3ccco3)c3nc4ccccc4nc23)c1	6.08*
Cc1cc(C)n(-c2ccc(C(=O)Nc3sccc3C(N)=O)cc2)n1	14.9*
COc1cccc(-c2nnc(SCC(=O)OC(C)C)n2Cc2ccco2)c1	>76.9
COc1cccc(-c2cc(C(=O)Nc3cccc(O)c3)no2)c1	14.6*
COc1cccc(OCC(O)CN2CCC(C)CC2)c1 (centres undefined)	>76.9
Cc1ccc(-n2nc(C)c3c2OC(N)=C(C#N)C3c2ccncc2)cc1 (centres undefined)	>76.9
COc1cc(C(=O)NCCC(=O)NC2CCCCCCC2)cc(OC)c1OC	>76.9
Cc1nc(N2CCOCC2)[nH]c(=O)c1CCC(C)C	>76.9
COCc1nnc(NC(=O)CCc2ccccc2)s1	>76.9
CCN1CCN(CC(O)COc2cccc(OC)c2)CC1 (centres undefined)	>76.9
CCC(C)OC(=O)C1=C(C)NC(=O)CC1c1ccccc1OC (centres undefined)	>76.9
Cc1ccc(NC2=NCC(=O)N2Cc2ccc3c(c2)OCO3)cc1	>76.9
COc1ccc(C(=O)Nc2nnc(C(F)(F)F)s2)cc1	3.35*
O=C(CSc1nnc(Cc2csc(Nc3cccc(Cl)c3)n2)o1)N1CCc2ccccc21	14.5*
CC(C)Oc1cccc(C(=O)Nc2ccc(NC(=O)c3ccco3)cc2)c1	11.2*
COc1ccc(N2CCN(Cc3nc(N)nc(Nc4ccccc4OC)n3)CC2)cc1	3.92*
Cc1nc2c3c(-c4ccccc4)nc(N4CCOCC4)nc3nn2c(C)c1CCC(=O)O	>76.9
Cn1c(N)c(C(=O)c2cc(-c3ccccn3)nc3ccccc23)c(=O)[nH]c1=O	>76.9
SMILES	GBA mod
COc1cccc(C2C(C(=O)c3sc(C)nc3C)=C(O)C(=O)N2CCN(C)C)c1OC (centres undefined)	>76.9
CN(C)c1cccc(C(=O)OCC(=O)NCC2CCCO2)c1 (centres undefined)	>76.9
O=C1NC2CCCCC2NC1CC(=O)N1CCN(c2ccccc2)CC1 (centres undefined)	>76.9
O=C(CSc1nc2c(c(=O)n1-c1ccc(Cl)cc1)SCC2)NCC1CCCO1 (centres undefined)	>76.9
COc1ccccc1-c1nc(C#N)c(N2CCN(c3ccccc3)CC2)o1	10.1*
COc1cccc(CNc2ccc(F)c(Cl)c2)c1O	>76.9
CCCCNc1cc(C)nc(NCc2ccccc2)n1	6.26*
